Reference: article PMC4336329 (PLoS ONE, 2015)
Out of some 310,000 compounds screened, about 14,000 (4.5%) showed an effect of 50% or more. The effect is printed as a negative number. For the sample, strong results were picked, then their nearest neighbours and some compounds at random.

Target: human ether-à-go-go-related gene (hERG) potassium channel (human, UniProt Q12809)
Assay: primary screen, population patch clamp on CHO cells stably expressing hERG; higher = less effect of the substance
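Also: peak tail current of the secondary pulse compared with the same well before compound.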

human ether-à-go-go-related gene (hERG) potassium channel, sequence (Q12809 whole entry, looked up): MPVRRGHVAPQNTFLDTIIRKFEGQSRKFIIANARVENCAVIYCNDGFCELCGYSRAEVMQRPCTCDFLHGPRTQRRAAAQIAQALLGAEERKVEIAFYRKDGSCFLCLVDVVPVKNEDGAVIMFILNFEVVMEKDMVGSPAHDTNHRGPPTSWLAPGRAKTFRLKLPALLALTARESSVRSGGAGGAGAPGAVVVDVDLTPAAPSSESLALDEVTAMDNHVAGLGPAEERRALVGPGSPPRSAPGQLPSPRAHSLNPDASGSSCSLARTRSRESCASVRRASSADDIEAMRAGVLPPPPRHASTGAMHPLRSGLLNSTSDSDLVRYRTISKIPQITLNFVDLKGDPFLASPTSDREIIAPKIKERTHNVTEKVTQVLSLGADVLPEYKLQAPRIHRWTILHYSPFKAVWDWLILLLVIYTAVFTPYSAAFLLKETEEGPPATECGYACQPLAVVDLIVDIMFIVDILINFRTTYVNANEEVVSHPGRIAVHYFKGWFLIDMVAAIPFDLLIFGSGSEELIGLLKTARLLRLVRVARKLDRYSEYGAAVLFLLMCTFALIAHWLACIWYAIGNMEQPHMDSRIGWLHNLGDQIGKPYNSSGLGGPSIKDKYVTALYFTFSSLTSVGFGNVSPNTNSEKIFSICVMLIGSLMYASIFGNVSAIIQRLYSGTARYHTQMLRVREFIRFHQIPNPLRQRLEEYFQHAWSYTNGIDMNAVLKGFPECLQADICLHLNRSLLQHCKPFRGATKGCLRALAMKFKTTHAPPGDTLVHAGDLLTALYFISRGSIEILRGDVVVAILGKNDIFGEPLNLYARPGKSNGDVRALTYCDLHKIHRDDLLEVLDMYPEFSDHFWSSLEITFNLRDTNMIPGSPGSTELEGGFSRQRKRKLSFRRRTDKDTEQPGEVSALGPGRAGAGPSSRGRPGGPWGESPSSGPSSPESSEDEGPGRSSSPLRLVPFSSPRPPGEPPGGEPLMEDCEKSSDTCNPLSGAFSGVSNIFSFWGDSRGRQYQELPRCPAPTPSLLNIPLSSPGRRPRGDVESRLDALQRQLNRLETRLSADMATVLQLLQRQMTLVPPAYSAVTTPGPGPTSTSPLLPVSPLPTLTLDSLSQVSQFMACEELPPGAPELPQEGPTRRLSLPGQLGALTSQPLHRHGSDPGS

Compound	hERG current change (%, negative = inhibition) at 10uM [%]
CN(C)S(=O)(=O)c1cccc(NC(=O)c2ccc(OC(F)(F)F)cc2)c1	-27.8
COc1ccc(NC(=O)c2cc([N+](=O)[O-])ccc2O)cc1	-57.6
COc1ccc(-c2cc(=O)oc3c(C)c(OC(C)C(=O)Nc4ccc(CN5CCOCC5)cc4)ccc23)cc1 (centres unmarked)	-5.78
CCOc1ccc(C(=O)Nc2nnc(SCC(=O)NCC3CCCO3)s2)cc1OCC (centres unmarked)	9.52
O=C(c1ccc(OC2CCN(CCc3ccccc3)CC2)cc1)N1CCCC(CO)C1 (centres unmarked)	-12.4
COc1ccc(CCN2CC(O)=C(c3nc(C)cs3)C2=N)cc1OC	-21.8
C=CCc1cccc(C=Nc2ccc(Br)cc2)c1O	-4.96
COc1ccc(CCNC(=O)NC2CCCCC2)cc1	0.125
NC(=O)c1ccc(Cn2c(C(=O)c3ccc(Cl)cc3)c3ccccc3[n+]2[O-])cc1	-9.74
Cc1ccc(-c2ccc(C(=O)NCCCNC(=O)c3cnccn3)o2)cc1Cl	25.5
CCCN1C2=NCCN2c2cc(C)c(C)cc21.Cl	-30.7
CCn1c(SCC(=O)Nc2ccc(OC)cc2OC)nc2nc3c(cc2c1=O)COC(C)(C)C3	-2.49
COc1ccccc1S(=O)(=O)Cc1ccc(C(=O)NCCN2CCCCCC2)o1	2.78
COc1ccc(CC(=O)Nc2nc3n(n2)C(c2ccccc2)CC(=O)N3)cc1OC (centres unmarked)	5.18
Clc1ccc(OCCCN2CCCC2)cc1Cl.O=C(O)C(=O)O	-67.7
COc1ccc2c(c1OC)C(C1c3c(cc4c(c3OC)OCO4)CCN1C)OC2=O (centres unmarked)	-7.14
COc1ccc(-c2cc(C(=O)Nc3c(C)n(C)n(-c4ccccc4)c3=O)no2)cc1	6.42
Cc1cc(S(=O)(=O)N2CCC(NC(=O)C34CC5CC(CC(C5)C3)C4)CC2)ccc1-n1cnnn1	-15.2
Cc1ccc(-n2nc(C(=O)O)cc2-c2ccc(Cl)cc2)cc1	24.9
CCOC(=O)C1(CCc2ccccc2)CCN(C(=O)CCn2cnnn2)CC1	-43.2
CC1CCN(c2ccc3c(c2)S(=O)(=O)c2ccccc2C3=O)CC1	7.82
Cc1nc(-c2cccc(S(=O)(=O)N3CCCCCC3)c2)cs1	-23.2
Cc1cc(NC(=O)CSc2nnc(COc3ccccc3)n2Cc2ccco2)no1	2.24
O=C(/C=C\Nc1cccc(F)c1)c1cccs1	11.7
COc1ccc(OCC(O)CNC2CCCC2)cc1.Cl (centres unmarked)	12.8
COc1cccc(C2C=C(c3ccc(OC)cc3OC)Nc3nnnn32)c1 (centres unmarked)	1.76
Cc1nc([N+](=O)[O-])c(N2CCN(C)CC2)n1Cc1ccccc1	-10.4

Compound	hERG current change (%, negative = inhibition) at 10uM [%]
CN(C)CCCCCCCCCCC(=O)/C=N/O.Cl	-9.03
CC(C)(C)CN1CCNC(=O)C1CC(=O)NCCc1ccccc1F (centres unmarked)	4.25
CCOC(=O)CSc1nnc(CCc2nc3ccccc3[nH]2)n1C	-0.184
Cc1ccc(S(=O)(=O)NNC(=O)C2COc3ccccc3O2)cc1C (centres unmarked)	15.2
O=C(NC1CC2CCC(C1)N2Cc1ccccc1)c1ccccc1Br (centres unmarked)	-20.1
c1cc(-c2sc(-c3ccncc3)c(-c3ccncc3)c2-c2ccncc2)ccn1	-66.6
Cc1ccc(CN2C3CCCC2CC(NC(=O)c2ccc(C)cc2)C3)cc1 (centres unmarked)	-77.7
CN(C)S(=O)(=O)c1cccc(-c2cn3ccccc3n2)c1	-2.91
O=[N+]([O-])c1ccc(N2CCC(=NOCc3ccc(Cl)cc3)CC2)cc1	-54.5
NNC(=O)Cn1c(COc2ccc(Cl)cc2)nc2ccccc21	-9.34
Cc1ccc2nc3c(c(N)c2c1)CCN3C.O=C(O)C(=O)O	-33.1
CCc1ccc(C(=O)COC(=O)CNC(=O)COc2ccccc2)cc1	-57.4
COc1ccc(C(=O)N2CCN(Cc3ccccc3[N+](=O)[O-])CC2)cc1.O=C(O)C(=O)O	-58.9
COc1ccccc1CNC(=O)C1CCN(Cc2nc(-c3cccc(Cl)c3)oc2C)CC1	-78
COc1ccc(NC(=O)COC(=O)[C@@H]2CCCN2S(=O)(=O)c2ccccc2F)c(OC)c1	-18.2
COCCNC(=O)CNC(=S)N(CCCN1CCOCC1)Cc1cccs1	14.1
COc1ccc(C(=O)NCCc2nnc3ccc(SCC(=O)Nc4cc(C)on4)nn23)cc1	4.8
COc1ccc(C(C)n2c(C)c3c(C)nnc(C)c3c2C)cc1 (centres unmarked)	-57.9
CCOC(=O)N1CCN(C(=O)/C(=C/c2ccc(OC)c(OC)c2)NC(=O)c2ccccc2)CC1	-34.5
O=C(Nc1ccc(S(=O)(=O)NCC2CCCO2)cc1)C1CC(=O)N(c2ccccc2)C1 (centres unmarked)	3.16
COc1ccc2nc(NC(C)=O)sc2c1	-4.83
Cc1ccc(C)c(NC(=S)NC(C)C(c2cccs2)N2CCOCC2)c1 (centres unmarked)	8.4
N#Cc1cnc(SCC(=O)N2CCCC2)nc1N	13.1
COc1ccc(NC(=O)c2cc([N+](=O)[O-])ccc2N2CCNCC2)cc1	-44.5
COc1cccc(NC(=O)C2CCN(S(C)(=O)=O)CC2)c1	-7.92
CCOC(=O)c1[nH]c2ccc(OCC)cc2c1NC(=O)CN1CCCC(C)C1 (centres unmarked)	-18.3
